From PubChem BioAssay AID1159580 (chemical genetic matrix, 2015)
“And” between values parts separate entries of the source, which are not always exact repeats. Equal values may be shown once. Among all 5,500 compounds or so, about 2,000 (36%) were called active. Not shown: some 18% with an inconclusive outcome. Cut-off read from the data, not from the text of the source: active = normalized growth mostly below about 0.91 (no sharp cut-off); inconclusive = no clear call, values can overlap the other calls; inactive = mostly above about 0.92. The list shows a part of the results.

Test: chemical genetic growth profiling, strain panel (AID 1159580);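 note: tested at 20 µM; growth read once vehicle control cultures reached saturation at 30 °C; 1 = growth at the plate median or of vehicle wells; lower values mean less growth of the strain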
Conditions: S. cerevisiae deletion strains, growth OD

Measured: normalized growth

NC(=O)NO
inactive: locus YAL021C, strain ccr4, active compounds read low 1.02 | locus YAL026C, strain drs2, active compounds read low 1.03 | locus YAL030W, strain snc1, active compounds read low 1 | locus YAL040C, strain CLN3, active compounds read low 1.09 | locus YBL061C, strain skt5, active compounds read low 1.04 | locus YBR009C, strain hhf1, active compounds read low 1.01 | locus YBR021W, strain FUR4, active compounds read low 1 | locus YBR023C, strain chs3, active compounds read low 1.02 | locus YBR171W, strain sec66, active compounds read low 1.02 | locus YBR229C, strain ROT2, active compounds read low 0.999 | locus YBR231C, strain swc5, active compounds read low 1.01 | locus YBR279W, strain paf1, active compounds read low 1.03 | locus YCL011C, strain gbp2, active compounds read low 1.02 | locus YCL016C, strain dcc1, active compounds read low 1.02 | locus YCL029C, strain bik1, active compounds read low 1 | locus YCL061C, strain MRC1, active compounds read low 1.01 | locus YCL069W, strain vba3, active compounds read low 1.02 | locus YCR088W, strain abp1, active compounds read low 1.02 | locus YDL005C, strain med2, active compounds read low 1.02 | locus YDL035C, strain GPR1, active compounds read low 1.01 | locus YDL040C, strain nat1, active compounds read low 1.04 | locus YDL074C, strain BRE1, active compounds read low 1.01 | locus YDL101C, strain DUN1, active compounds read low 1 | locus YDL134C, strain PPH21, active compounds read low 1 | locus YDL185W, strain tfp1, active compounds read low 0.994 | locus YDL192W, strain arf1, active compounds read low 1.01 | locus YDR001C, strain nth1, active compounds read low 1.01 | locus YDR069C, strain doa4, active compounds read low 1.02 | locus YDR101C, strain arx1, active compounds read low 0.996 | locus YDR137W, strain rgp1, active compounds read low 1.04 | locus YDR159W, strain sac3, active compounds read low 1.01 | locus YDR162C, strain NBP2, active compounds read low 1.01 | locus YDR195W, strain ref2 0.962 | locus YDR297W, strain sur2, active compounds read low 1.02 | locus YDR318W, strain mcm21, active compounds read low 1 | locus YDR334W, strain swr1, active compounds read low 1.01 | locus YDR335W, strain msn5, active compounds read low 1.02 | locus YDR363W, strain ESC2, active compounds read low 1.01 | locus YDR388W, active compounds read low 0.998 | locus YDR392W, strain spt3, active compounds read low 1.04 | locus YDR502C, strain sam2, active compounds read low 0.989 | locus YEL003W, strain gim4, active compounds read low 1.02 | locus YEL037C, strain rad23, active compounds read low 1.01 | locus YEL061C, strain CIN8 (second series), active compounds read low 1.02 | locus YEL061C, strain CIN8, active compounds read low 1 | locus YER002W, strain NOP16, active compounds read low 0.998 | locus YER015W, strain faa2, active compounds read low 1.01 | locus YER016W, strain bim1, active compounds read low 1.01 | locus YER110C, active compounds read low 0.997 | locus YER111C, strain swi4, active compounds read low 1.03 | locus YER155C, strain BEM2 (second series), active compounds read low 1.01 | locus YER155C, strain BEM2, active compounds read low 0.998 | locus YER167W, strain BCK2, active compounds read low 1 | locus YFR010W, strain ubp6, active compounds read low 1.01 | locus YGL078C, strain dbp3, active compounds read low 0.999 | locus YGL086W, strain mad1, active compounds read low 0.985 | locus YGL167C, strain pmr1, active compounds read low 1.02 | locus YGL173C, strain kem1, active compounds read low 1.02 | locus YGL227W, strain vid30, active compounds read low 1.01 | locus YGL240W, strain doc1, active compounds read low 0.983 | locus YGL248W, strain PDE1, active compounds read low 1 | locus YGL253W, strain hxk2, active compounds read low 1.03 | locus YGR078C, strain PAC10, active compounds read low 1 | locus YGR135W, strain pre9, active compounds read low 0.997 | locus YGR229C, strain SMI1, active compounds read low 0.997 | locus YGR252W, strain gcn5, active compounds read low 0.943 | locus YHR013C, strain ard1, active compounds read low 1.02 | locus YHR027C, strain rpn1, active compounds read low 1.02 | locus YHR030C, strain SLT2, active compounds read low 0.989 and 0.962 | locus YHR079C, strain IRE1 (second series), active compounds read low 1 | locus YHR079C, strain IRE1, active compounds read low 0.981 | locus YHR094C, strain hxt1, active compounds read low 0.997 | locus YHR129C, strain ARP1, active compounds read low 1 | locus YHR142W, strain chs7, active compounds read low 1.04 | locus YHR200W, strain rpn10, active compounds read low 0.992 | locus YIL066C, strain RNR3, active compounds read low 1.01 | locus YIL073C, strain SPO22, active compounds read low 1.03 | locus YIL125W, strain kgd1, active compounds read low 0.989 | locus YIR030C, strain dcg1, active compounds read low 1.01 | locus YJL092W, strain hpr5, active compounds read low 1.02 | locus YJL095W, strain BCK1 (second series), active compounds read low 1 | locus YJL095W, strain BCK1, active compounds read low 1.01 and 0.965 | locus YJL115W, strain asf1, active compounds read low 1.01 | locus YJL129C, strain trk1, active compounds read low 1.03 | locus YJL134W, strain LCB3, active compounds read low 1 | locus YJL154C, strain vps35, active compounds read low 1.03 | locus YJL164C, strain tpk1, active compounds read low 1.01 | locus YJL166W, strain qcr8, active compounds read low 1.03 | locus YJL168C, strain set2, active compounds read low 1 | locus YJL187C, strain SWE1 (second series), active compounds read low 1 | locus YJL187C, strain SWE1, active compounds read low 1.03 | locus YJR043C, strain POL32, active compounds read low 1
